# Screening results deposited in PubChem BioAssay by National Center for Advancing Translational Sciences (NCATS).
# PI5P4Ka inh = PI5P4K alpha (human) kinase inhibition; PI5P4Kalpha enzyme, ADP-Glo luminescence, 60 min; stronger effect = lower value; max response, %; 1.2% of 330,000 active; active means max response of -50% or lower; inconclusive means between -30% and -50%; inactive means -30% or higher; further: value at the top dose of about 77 µM; on the % scale 0 is the no-effect control and ±100 the full control effect
#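 Quantitative HTS of the MLSMR library against PI5P4Kalpha with substrate. ATP added last at 5 microM final; room temperature, 60 minutes. Remaining ATP depleted, ADP converted and read as luminescence.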
# HP1b chromo inh = blocks HP1-beta chromodomain binding to methylated histone tails; Potency, µM (titrated, usually from 114 µM), for inactives: at the highest dose activity change, negative = inhibition, usual class: inhibitors; AlphaScreen HP1-beta / biotin-H3K9me3 peptide binding; 0.56% of 390,000 active; further: potency means the concentration at half of the fitted maximal effect; nearly all actives have a fitted effect of over 70% in size
#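 Compound inhibition of the preformed complex between 50 nM HP1-beta and 50 nM biotinylated H3K9me3 peptide was read by AlphaScreen. Buffer was PBS pH 7.4 with 0.01% Tween-20. Incubations ran 30 min at room temperature, with 10 ug/mL donor/acceptor beads.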
# JMJD2A Tudor = JMJD2A Tudor domain (human) inhibition; O75164; Potency, µM (highest dose often 114 µM), for the others: at the top dose activity change, negative = inhibition, actives largely listed as inhibitors; 4.4% of 390,000 active; AlphaScreen JMJD2A-Tudor / H3K4me3 peptide binding; further: potency means the concentration at half of the fitted maximal effect; on the % scale 0 is the no-effect control and ±100 the full control effect; nearly all actives have a fitted effect of over 50% in size
# PLK1 PBD inh = PLK1 (human) polo-box domain binding inhibition | P53350 | Plk1 PBD binding of FITC phosphopeptide, fluorescence polarization | Potency, µM, for the others: max response, negative = inhibition, most hits filed as inhibitors | 2.8% of 360,000 active | AID 720504; further: potency means the concentration at half of the fitted maximal effect; series mostly up to about 57 µM; on the % scale 0 is the no-effect control and ±100 the full control effect; nearly all actives have a fitted effect of over 65% in size
# BAZ2B block = blocks human BAZ2B. Q9UIF8. AlphaScreen BAZ2B-H3K14Ac peptide displacement. Potency, µM (titrated, usually from 114 µM), for inactives: at the highest dose activity change, negative = inhibition, most hits filed as inhibitors. 4.4% of 360,000 active. AID 504333; further: potency means the concentration at half of the fitted maximal effect; on the % scale 0 is the no-effect control and ±100 the full control effect; nearly all actives have a fitted effect of over 60% in size
#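 AlphaScreen displacement of biotin-H3(5-23)K14Ac peptide (50 nM final) from BAZ2B (50 nM final) in PBS pH 7.4, 0.01% Tween-20; complex preformed 30 min RT, then compounds (top 110 uM) 30 min RT, beads 20 min dark.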
# KAT2A inh = inhibitors of human GCN5L2 histone acetyltransferase | GCN5L2 HAT assay, ThioGlo1 CoA-SH fluorescence | Potency, µM (top dose mostly 58.9 µM), without a hit: top-dose activity change, negative = inhibition, usual class: inhibitors | 0.21% of 390,000 active | Q92830; further: potency means the concentration at half of the fitted maximal effect; on the % scale 0 is the no-effect control and ±100 the full control effect
# Target sequence (Q92830 whole entry, looked up): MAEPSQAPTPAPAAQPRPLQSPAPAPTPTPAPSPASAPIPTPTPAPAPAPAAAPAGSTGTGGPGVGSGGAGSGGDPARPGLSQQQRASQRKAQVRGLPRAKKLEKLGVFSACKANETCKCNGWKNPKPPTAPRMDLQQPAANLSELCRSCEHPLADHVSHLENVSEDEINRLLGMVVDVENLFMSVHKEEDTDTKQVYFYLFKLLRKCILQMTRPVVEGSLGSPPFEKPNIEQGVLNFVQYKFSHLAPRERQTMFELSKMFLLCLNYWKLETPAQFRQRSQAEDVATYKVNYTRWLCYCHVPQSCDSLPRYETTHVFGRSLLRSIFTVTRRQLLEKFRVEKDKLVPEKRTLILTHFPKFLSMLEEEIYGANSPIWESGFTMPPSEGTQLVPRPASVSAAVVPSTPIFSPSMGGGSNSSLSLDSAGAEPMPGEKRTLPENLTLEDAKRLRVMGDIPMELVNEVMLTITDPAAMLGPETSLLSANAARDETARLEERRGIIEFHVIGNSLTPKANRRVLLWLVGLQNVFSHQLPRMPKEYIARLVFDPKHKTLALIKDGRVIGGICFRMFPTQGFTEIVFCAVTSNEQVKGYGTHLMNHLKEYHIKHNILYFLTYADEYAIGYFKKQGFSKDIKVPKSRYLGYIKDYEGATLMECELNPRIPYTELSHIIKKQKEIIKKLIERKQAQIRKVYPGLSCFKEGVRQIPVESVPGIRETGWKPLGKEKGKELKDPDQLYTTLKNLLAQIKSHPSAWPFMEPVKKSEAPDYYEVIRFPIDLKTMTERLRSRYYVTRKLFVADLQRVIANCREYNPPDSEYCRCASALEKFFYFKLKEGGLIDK
#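 GCN5L2 (20nM final) in 50mM HEPES, 0.1mM EDTA pH 7.5, 0.01% Tween-20 was preincubated 15 min at room temperature with compound, then given ThioGlo1 (50uM), H3(1-25) peptide (75uM) and acetyl-CoA (70uM); CoA-thiol fluorescence (Ex340/Em540) was read at 0 and 20 min.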
# * hit, by the source's call; ? = inconclusive; / = not tested or not shown; [ ] = dose if it differs, or a comment. In the library only some 7% were active in any assay of this set; here they are far more common. Unless noted, the call rests on the fitted dose curve; in most records, active means well fitted curve in the direction sought with a large enough effect; inconclusive means small, poorly fitted or top-dose-only effect, or another doubt; inactive means no such curve, though single readings can be large; an effect the other way counts as inactive or inconclusive.
SMILES,PI5P4Ka inh,HP1b chromo inh,JMJD2A Tudor,PLK1 PBD inh,BAZ2B block,KAT2A inh
COc1ccc(CCC(=O)OCc2csc(CC(=O)Nc3ccc(C)cc3)n2)cc1OC,2.4,1.0%,-29.5%,-9.3%,/,-5.6%
COc1cc2c(cc1OC)n(CC(=O)Nc1ccccc1)c(=O)n1nc(-c3ccccc3)nc21,/,25.8%,-14.0%,/,-6.2%,-1.5%
CCCN(CCC)C(=O)Cn1c(=O)n(-c2ccc(C)cc2)c(=O)c2ccc(C(=O)NCc3ccccc3Cl)cc21,/,37.5%,-0.7%,/,/,-1.2%
COCCCNCCCCOc1ccc(Br)cc1Cl,0.5,-50.4%,22.4µM*,-1.1%,?,-1.2%
COc1ccc(O)c(C2Nc3ccccc3C(=O)N2Cc2ccccc2)c1 (stereo not drawn),/,/,79.4µM*,/,/,/
CC1CCCN(C(=O)C2CCN(CCCc3ccccc3)CC2)C1 (stereo not drawn),8.0,?,3.55µM*,-0.3%,?,-7.0%
Cc1ccc(-c2cc(C(=O)Nc3ccc(S(=O)(=O)Nc4onc(C)c4C)cc3)c3ccccc3n2)cc1,-13.2,?,?,33.6µM*,50.1µM*,?
CC(C)/C=C1\CC/C(=C\c2ccc(N(C)C)cc2)C1=O,5.4,41.4%,-4.1%,32.2%,12.1%,1.0%
COc1ccc(NC(=O)c2csnn2)cc1Cl,/,-18.1%,-19.2%,/,-32.3%,-10.2%
COc1ccc(-c2sc3ccccc3c2-c2ccc(OCCN3CCCCC3)cc2)cc1,6.9,-15.0%,44.7µM*,-8.1%,/,0.1%
c1ccc(-c2ccc(SCc3cccnc3)nn2)nc1,-1.4,12.6%,?,0.5%,3.16µM*,-0.1%
CCOc1cc(N2CCOCC2)c(OCC)cc1NC(=O)c1cc(-c2ccco2)nc2ccccc12,/,?,50.1µM*,0.0%,/,-4.9%
Cc1nn(C)c(C)c1S(=O)(=O)N1CCCC(C(=O)NCCc2ccc(Cl)cc2)C1 (stereo not drawn),-0.9,59.4%,-11.7%,0.6%,9.5%,-3.3%
CCS(=O)(=O)c1nc(S(=O)(=O)c2ccc(C)cc2)c(NCC(C)C)s1,/,53.9%,-6.7%,/,2.3%,-5.3%
Cc1ccc(C)c(S(=O)(=O)N2CCN(C(=O)c3ccccc3Cc3ccccc3)CC2)c1,11.5,-1.5%,-23.3%,-5.4%,-3.8%,-7.9%
N#Cc1ccccc1S(=O)(=O)N1CCN(S(=O)(=O)c2ccc3c(c2)OCCO3)CC1,/,/,-12.3%,/,/,/
COc1ccc(-n2c(CNC(=O)c3cccs3)n[nH]c2=S)cc1,-9.1,4.8%,22.4µM*,-22.3%,-4.0%,-3.2%
CCNc1ccc(Br)cc(C(=O)/C=C/c2ccc(Cl)cc2)c1=O,?,-34.7%,44.7µM*,?,10µM*,-9.1%
CCc1ccc(/C=C2\SC(=S)N(CCCC(=O)Nc3ccccc3C(=O)O)C2=O)cc1,?,2.2%,?,21.2µM*,?,?
COc1ccc2c(c1)c1c(c(=O)n(-c3ccccc3C)c(=O)n1C)n2C,/,-3.9%,-14.5%,/,-2.6%,-0.1%
O=C(Nc1ccc(Nc2ccncc2)cc1)c1ccc([N+](=O)[O-])cc1,1.2,24.5%,-16.2%,0.2%,-16.2%,-5.2%
CC1CCN(S(=O)(=O)c2ccc3c(ccc(=O)n3CC(=O)NCc3ccccc3Cl)c2)CC1,/,22.0%[57 µM],?,/,-8.4%,-17.0%
CN(CCCc1cnc[nH]1)C(=S)NCCCN(Cc1ccc(Cl)cc1)c1ccc(Br)cn1,/,?,31.6µM*,/,/,/
CCC1Nc2ncnc(N3CCN(c4ccccc4)CC3)c2N(Cc2ccc(C)cc2)C1=O (stereo not drawn),-6.0,-2.6%,56.2µM*,-0.1%,?,?
COc1ccccc1-n1c(=O)c(C#N)c(-c2ccc([N+](=O)[O-])cc2)c2cc(C(=O)c3ccccc3O)cnc21,-21.1,11.3%,-27.0%,2.7%,-30.7%,-1.6%
SMILES,PI5P4Ka inh,HP1b chromo inh,JMJD2A Tudor,PLK1 PBD inh,BAZ2B block,KAT2A inh
CCc1c(C)sc(NC(=O)c2cc(-c3ccco3)on2)c1C#N,/,-13.8%,-18.6%,26.7µM*,-0.7%,-4.4%
CCOc1cc(CNc2cccc3ccccc23)cc(Br)c1OCC(=O)NC(C)(C)C,/,2.4%,-33.7%,-0.4%,-6.6%,-8.1%
Cc1ccc2[nH]c3c(c2c1)CN(C(=O)CN1c2ccc(F)cc2CCC1C)CC3 (stereo not drawn),7.4,?,44.7µM*,-1.7%,39.8µM*,-3.4%
Cc1ccc(NC(=O)COC(=O)c2ccc[n+]([O-])c2)c(Br)c1,-1.6,22.6%,-8.7%,-10.8%,/,-6.9%
COc1ccc(CC(=O)NCc2n[nH]c(=S)n2-c2cccc(Cl)c2)cc1,-1.1,43.9%,50.1µM*,0.8%,-20.3%,-1.7%
CC(C)CN(C(=O)Cn1ccccc1=O)C1CCS(=O)(=O)C1 (stereo not drawn),0.1,24.7%,-6.4%,-5.8%,6.3%,-1.0%
CCCn1cnc2c1c(=O)n(CCCCC(C)=O)c(=O)n2C,/,26.4%,-12.7%,/,/,-4.7%
Cc1ccc(Nc2nnc(SCC(=O)NC(Cc3c[nH]c4ccccc34)C(=O)O)s2)cc1 (stereo not drawn),-28.6,0.7%,-23.2%,-7.1%,50.1µM*,-1.3%
CCOc1ccc(N(CC)C(=O)c2nn(-c3ccc(OC)cc3)c(=O)c3c2c2ccccc2n3C)cc1,1.4,-11.8%,-34.7%,26.7µM*,-2.6%,-8.5%
COc1ccc(OC)c(S(=O)(=O)NCC(c2ccc(N(C)C)cc2)N2CCOCC2)c1 (stereo not drawn),/,8.1%,-22.8%,/,-19.3%,-18.1%
CCc1ccc(-n2nc3ccc(NC(=O)c4cc(Cl)c(OC)c(Cl)c4)cc3n2)cc1,/,6.7%,-13.1%,/,-13.9%,-7.4%
CCOC(=O)C1CCN(C(=S)Nc2ccccc2)CC1,0.3,23.8%,-1.7%,-17.9%,-9.9%,-0.2%
N#CCCSC(=S)C1CCCC1=N (stereo not drawn),-4.2,/,/,-0.8%,/,/
CCOC(=O)c1cccc(NC(=O)C2=C(C)C(=O)OC23CCCCC3)c1,/,31.0%,-6.7%,/,-12.7%,-3.1%
S=c1[nH]nc(-c2ccccn2)n1/N=C/c1ccc(-c2ccccc2Cl)o1,-27.4,?,28.2µM*,?,25.1µM*,?
COc1ccc(Br)cc1CN1CCN(C(=O)c2ccco2)CC1,-8.9,31.6µM*,7.08µM*,6.0%,28.2µM*,-0.3%
O=C(Oc1c(CN2CCOCC2)cc(Cl)c2cccnc12)c1ccccc1,4.4,30.5%,?,4.2%,25.1µM*,-9.3%
COc1ccc(C)cc1NC(=O)CSCc1cc(=O)n2c(C)csc2n1,-0.3,44.6%,0.0%,-5.5%,79.4µM*,-4.4%
CCOc1ccc(/C=C\c2nc(O)c([N+](=O)[O-])c(=O)[nH]2)cc1OCC,-23.9,13.9%,10.5%,2.1%,-15.4%,22.2%
